This passage reports inhibition results from PubChem BioAssay AID588689 (Southern Research Specialized Biocontainment Screening …, 2011).

The campaign covered roughly 340,000 compounds. About 1,000 (0.29%) were called active. No stated cut-off is given here; in the data, inconclusive means inhibition above about 29% without an active follow-up result; inactive means below that. Only a sample is shown. Potency and affinity values are given separately.

The assay deals with Genome polyprotein (Dengue virus type 2 (strain 16681-PDK53)) (UniProt P29991). In words: Dengue-2 NS5 methyltransferase inhibitors, primary screen, biochemical, confirmation dose response (AID 588689). Conditions: Dengue-2 NS5 methyltransferase capping enzyme assay, at 25 µM, stronger effect = higher value.
Genome polyprotein (Dengue virus type 2 (strain 16681-PDK53)), sequence (P29991 whole entry, looked up): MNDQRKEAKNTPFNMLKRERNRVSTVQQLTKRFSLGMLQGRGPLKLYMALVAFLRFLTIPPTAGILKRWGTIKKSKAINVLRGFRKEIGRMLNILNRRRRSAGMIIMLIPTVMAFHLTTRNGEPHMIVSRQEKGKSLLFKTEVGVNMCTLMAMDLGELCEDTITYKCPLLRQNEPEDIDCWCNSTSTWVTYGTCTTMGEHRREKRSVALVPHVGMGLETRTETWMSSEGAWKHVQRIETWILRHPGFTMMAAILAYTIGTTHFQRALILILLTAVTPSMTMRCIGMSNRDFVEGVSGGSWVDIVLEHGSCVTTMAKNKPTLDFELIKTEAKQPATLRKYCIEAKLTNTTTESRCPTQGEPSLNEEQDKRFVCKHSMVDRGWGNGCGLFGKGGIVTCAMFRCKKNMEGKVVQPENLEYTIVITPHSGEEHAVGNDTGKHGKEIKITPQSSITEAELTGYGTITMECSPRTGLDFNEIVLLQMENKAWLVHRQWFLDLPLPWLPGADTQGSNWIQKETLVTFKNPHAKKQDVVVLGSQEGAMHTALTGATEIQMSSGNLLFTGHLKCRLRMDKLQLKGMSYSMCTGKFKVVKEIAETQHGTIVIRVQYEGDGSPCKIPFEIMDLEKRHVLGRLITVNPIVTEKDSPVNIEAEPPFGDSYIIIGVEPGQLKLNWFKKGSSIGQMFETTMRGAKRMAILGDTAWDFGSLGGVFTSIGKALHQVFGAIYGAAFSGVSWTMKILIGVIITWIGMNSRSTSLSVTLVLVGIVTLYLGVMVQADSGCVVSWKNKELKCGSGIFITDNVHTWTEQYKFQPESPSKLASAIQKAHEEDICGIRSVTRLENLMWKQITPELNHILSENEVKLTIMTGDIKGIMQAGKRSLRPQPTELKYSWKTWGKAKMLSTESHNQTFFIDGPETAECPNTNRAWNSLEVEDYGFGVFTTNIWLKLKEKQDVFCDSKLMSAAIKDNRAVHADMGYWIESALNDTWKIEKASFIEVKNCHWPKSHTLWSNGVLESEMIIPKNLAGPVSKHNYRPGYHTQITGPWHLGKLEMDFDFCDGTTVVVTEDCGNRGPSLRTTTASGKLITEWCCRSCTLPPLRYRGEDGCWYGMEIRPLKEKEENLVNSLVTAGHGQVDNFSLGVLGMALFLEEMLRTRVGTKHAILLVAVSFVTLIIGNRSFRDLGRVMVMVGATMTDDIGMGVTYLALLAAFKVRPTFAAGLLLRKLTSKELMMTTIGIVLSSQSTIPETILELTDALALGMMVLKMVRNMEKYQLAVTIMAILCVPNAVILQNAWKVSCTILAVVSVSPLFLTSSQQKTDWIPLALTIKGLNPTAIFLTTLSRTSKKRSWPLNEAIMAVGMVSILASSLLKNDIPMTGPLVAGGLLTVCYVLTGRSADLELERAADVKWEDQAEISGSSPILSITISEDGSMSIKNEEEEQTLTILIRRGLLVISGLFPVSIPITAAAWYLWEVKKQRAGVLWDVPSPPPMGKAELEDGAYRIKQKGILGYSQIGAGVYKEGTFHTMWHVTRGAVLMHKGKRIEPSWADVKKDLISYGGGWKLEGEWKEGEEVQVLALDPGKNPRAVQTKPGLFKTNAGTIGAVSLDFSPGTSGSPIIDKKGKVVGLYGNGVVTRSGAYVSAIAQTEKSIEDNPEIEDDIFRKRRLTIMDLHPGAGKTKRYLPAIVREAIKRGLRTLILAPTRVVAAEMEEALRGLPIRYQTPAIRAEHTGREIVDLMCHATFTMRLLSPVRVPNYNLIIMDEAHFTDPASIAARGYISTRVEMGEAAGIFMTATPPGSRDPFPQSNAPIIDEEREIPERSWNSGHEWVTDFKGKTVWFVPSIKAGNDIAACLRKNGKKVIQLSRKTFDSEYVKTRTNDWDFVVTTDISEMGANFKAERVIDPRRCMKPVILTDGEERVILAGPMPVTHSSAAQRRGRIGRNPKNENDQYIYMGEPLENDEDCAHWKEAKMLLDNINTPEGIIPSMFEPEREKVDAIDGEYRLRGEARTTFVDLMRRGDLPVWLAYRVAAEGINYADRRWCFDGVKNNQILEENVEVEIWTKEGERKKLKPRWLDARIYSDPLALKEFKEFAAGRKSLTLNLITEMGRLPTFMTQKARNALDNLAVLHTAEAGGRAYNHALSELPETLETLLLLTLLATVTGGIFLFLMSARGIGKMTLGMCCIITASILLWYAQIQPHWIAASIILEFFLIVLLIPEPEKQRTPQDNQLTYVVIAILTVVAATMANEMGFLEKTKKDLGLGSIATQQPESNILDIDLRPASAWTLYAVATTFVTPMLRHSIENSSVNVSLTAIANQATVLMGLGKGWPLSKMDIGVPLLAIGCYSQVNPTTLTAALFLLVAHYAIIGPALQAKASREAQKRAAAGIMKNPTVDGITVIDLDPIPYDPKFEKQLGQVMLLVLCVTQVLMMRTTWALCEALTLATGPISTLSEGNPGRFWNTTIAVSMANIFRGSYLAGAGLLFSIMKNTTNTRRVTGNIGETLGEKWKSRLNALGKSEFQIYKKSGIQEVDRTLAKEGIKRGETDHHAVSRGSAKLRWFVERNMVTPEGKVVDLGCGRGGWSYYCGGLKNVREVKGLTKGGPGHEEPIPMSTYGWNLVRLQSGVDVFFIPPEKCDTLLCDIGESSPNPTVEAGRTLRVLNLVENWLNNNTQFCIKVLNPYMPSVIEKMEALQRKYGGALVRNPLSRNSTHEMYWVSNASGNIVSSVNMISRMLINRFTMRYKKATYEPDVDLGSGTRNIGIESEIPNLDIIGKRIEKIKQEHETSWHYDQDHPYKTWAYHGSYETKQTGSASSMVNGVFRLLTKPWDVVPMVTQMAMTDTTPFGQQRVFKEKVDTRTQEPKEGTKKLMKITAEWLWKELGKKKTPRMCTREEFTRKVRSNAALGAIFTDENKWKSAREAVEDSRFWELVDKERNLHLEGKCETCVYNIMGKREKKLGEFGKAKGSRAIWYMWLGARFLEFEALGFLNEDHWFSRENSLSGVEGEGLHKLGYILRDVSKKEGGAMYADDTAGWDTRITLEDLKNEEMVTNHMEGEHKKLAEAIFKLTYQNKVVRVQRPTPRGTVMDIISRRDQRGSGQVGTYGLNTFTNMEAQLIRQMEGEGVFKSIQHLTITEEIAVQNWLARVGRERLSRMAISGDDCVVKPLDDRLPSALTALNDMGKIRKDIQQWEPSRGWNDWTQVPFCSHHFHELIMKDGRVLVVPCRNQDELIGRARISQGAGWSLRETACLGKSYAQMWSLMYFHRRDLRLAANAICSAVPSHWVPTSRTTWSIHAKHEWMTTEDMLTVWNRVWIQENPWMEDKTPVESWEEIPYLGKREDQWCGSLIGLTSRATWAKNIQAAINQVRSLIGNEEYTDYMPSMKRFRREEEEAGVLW
For `CC(NC(=O)C1CCC1)c1ccc(Cl)cc1` (stereo not drawn), the inhibition was -3.24% (inactive). With `O=C1C2C3C=CC(C4CC34)C2C(=O)N1/N=C/c1ccc(-c2ccc(Cl)cc2[N+](=O)[O-])o1` (stereo not drawn), the inhibition is 0% (inactive). With `Cc1ccc(-c2ccc(/C=N/N3C(=O)C4C5C=CC(C6CC56)C4C3=O)o2)c([N+](=O)[O-])c1` (stereo not drawn), the inhibition was -2.05% (inactive). For `COCc1cc(C)nc(N/N=C/c2ccc(-c3ccc(Cl)cc3[N+](=O)[O-])o2)c1C#N` the value was 0.9% (inactive); for `Cc1ccc(-c2ccc(/C=N/N3C(=O)C4C5C=CC(CC5)C4C3=O)o2)c([N+](=O)[O-])c1` (stereo not drawn), 4.83% (inactive); for `Cc1nc2ccccn2c1C(=O)N/N=C/c1ccccc1Cl`, 0.65% (inactive). With `CCCCOc1ccc(-c2cnc3ccccc3n2)cc1`, the inhibition is 1.6% (inactive). With `Cc1cc(N2CCC(C(=O)NCC3CC3)CC2)nc(-c2ccccc2)n1`, the inhibition is -10.6% (inactive). With `COC(=O)N(C)C[C@H]1OCc2cnnn2CCCC(=O)N([C@@H](C)CO)C[C@@H]1C`, the inhibition is 0% (inactive). In the case of `CC1=NOC(=O)/C1=C\c1ccc(-c2cccc(Cl)c2)o1`, the inhibition is 6.14% (inactive). Take `CC1=NOC(=O)/C1=C\c1ccc(-c2ccccc2Br)o1`: the inhibition is 3.96% (inactive). In the case of `CC1=NOC(=O)/C1=C/c1ccc(-c2ccc(Cl)cc2)o1`, the inhibition is 19% (inactive).

With `CC1(C)OC(=O)C(=Cc2ccc(-c3ccc(Cl)c(C(=O)O)c3)o2)C(=O)O1`, the inhibition is -35.6% (inactive). In the case of `CC(C)N1C(=O)S/C(=C\c2ccc(-c3ccc(Cl)c(C(=O)O)c3)o2)C1=O`, the inhibition is 9.54% (inactive). The same measure for `CC1=NOC(=O)/C1=C\c1ccc(-c2ccc(Br)cc2)o1`: 24.5% (inactive). In the case of `CC(=O)N(c1ccccc1)c1nc2ccccc2s1`, the inhibition was -3.1% (inactive). As to `O=C(CNCc1ccccc1Cl)Nc1ccc(C(=O)N2CCCCC2)cc1`, the inhibition is -14.1% (inactive). On to `CNC(=O)c1ccsc1NC(=O)CS(=O)(=O)c1ccc(F)cc1`, for which the inhibition is -0.55% (inactive). On to `CCN1CCN(CCCN(Cc2ccco2)C(=S)Nc2cccc(Cl)c2C)CC1`, for which the inhibition was 5.26% (inactive). Take `Nc1cc(=O)[nH]c(SCC(=O)Nc2cccnc2Cl)n1`: the inhibition is 11.6% (inactive). Turning to `O=C1NN(c2ccc(Br)cc2)C(=O)/C1=C\c1ccc(O)cc1O`, the inhibition is -25.4% (inactive).

For the compound `COc1cccc(/C=C2\CCc3ccccc3C2=O)c1`, the inhibition was 1.96% (inactive). For `Cc1cc(/C=C2\C(=O)NN(c3ccccc3)C2=O)c(C)n1-c1ccccc1O` the value was 2.89% (inactive); for `N#C/C(=C\c1cccc(OC(=O)c2cccs2)c1)C(N)=O`, -25% (inactive); for `COc1ccc(-n2c(C)cc(/C=C3\C(=O)NN(c4ccccc4)C3=O)c2C)cc1`, 3.87% (inactive). Regarding `COc1cc(C=C2C(=O)c3ccccc3C2=O)cc(OC)c1`, the inhibition was 18% (inactive). As to `O=C1OC(c2ccccc2)=N/C1=C/c1cccc(OC(=O)c2cccs2)c1`, the inhibition was 6.35% (inactive). On to `COc1cc(/C=C2/C(=O)NN(c3ccccc3)C2=O)cc(Br)c1O`, for which the inhibition is -40.3% (inactive).
